Source: PubChem
The full list was thinned out, with hits kept by preference.
GluA2 TARP mod – modulators of AMPA receptor GluA2-stargazin complexes; AID 1259245; O88602+P19491; HEK293 GluA2+stargazin, membrane potential dye (FDSS), glutamate EC50; hits were called plate by plate, in both directions; calls only at 30 µM; 40,000 compounds, 3.5% hits;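 active = any of four per-well response measures lying three or more SD from its plate-wide compound average, in either direction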
Target sequence (O88602 whole entry, looked up): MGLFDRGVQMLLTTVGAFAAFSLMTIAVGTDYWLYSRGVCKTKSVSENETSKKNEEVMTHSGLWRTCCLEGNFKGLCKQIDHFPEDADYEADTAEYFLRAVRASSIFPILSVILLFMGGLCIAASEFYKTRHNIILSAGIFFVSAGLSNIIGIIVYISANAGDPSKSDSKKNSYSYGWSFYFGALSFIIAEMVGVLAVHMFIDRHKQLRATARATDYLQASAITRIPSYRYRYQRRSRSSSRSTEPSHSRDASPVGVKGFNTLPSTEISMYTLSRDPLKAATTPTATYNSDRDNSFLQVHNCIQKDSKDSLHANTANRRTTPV
Target sequence (P19491 whole entry, looked up): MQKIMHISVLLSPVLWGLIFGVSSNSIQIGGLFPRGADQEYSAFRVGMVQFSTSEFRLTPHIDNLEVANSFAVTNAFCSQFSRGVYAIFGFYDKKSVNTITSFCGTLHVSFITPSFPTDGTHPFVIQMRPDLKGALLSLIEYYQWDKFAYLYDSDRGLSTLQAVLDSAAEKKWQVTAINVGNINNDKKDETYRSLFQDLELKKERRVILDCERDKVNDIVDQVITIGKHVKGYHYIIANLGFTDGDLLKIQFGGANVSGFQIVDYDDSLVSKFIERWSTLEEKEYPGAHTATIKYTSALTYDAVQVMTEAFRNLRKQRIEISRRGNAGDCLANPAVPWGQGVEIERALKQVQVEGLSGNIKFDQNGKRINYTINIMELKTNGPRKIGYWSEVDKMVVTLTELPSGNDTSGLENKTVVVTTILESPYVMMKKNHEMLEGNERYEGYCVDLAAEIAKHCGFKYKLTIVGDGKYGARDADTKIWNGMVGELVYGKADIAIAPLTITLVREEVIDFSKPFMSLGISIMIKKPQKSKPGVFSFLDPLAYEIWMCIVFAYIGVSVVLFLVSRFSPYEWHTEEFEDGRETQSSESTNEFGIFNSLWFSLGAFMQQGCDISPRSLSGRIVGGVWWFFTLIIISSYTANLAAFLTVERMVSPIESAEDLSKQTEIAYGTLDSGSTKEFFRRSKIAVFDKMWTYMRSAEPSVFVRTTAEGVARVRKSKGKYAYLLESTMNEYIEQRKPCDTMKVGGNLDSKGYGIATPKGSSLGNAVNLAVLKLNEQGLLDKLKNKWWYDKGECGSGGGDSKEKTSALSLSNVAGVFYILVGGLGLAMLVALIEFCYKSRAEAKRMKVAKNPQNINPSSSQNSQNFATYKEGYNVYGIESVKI
GIRK2 act – Activates human GIRK2-containing potassium channels; P48051; 34,000 tested, under 10 active; HEK293 GIRK2/NPY4 cells, thallium flux fluorescence; activation (% efficacy), % for hits at 75 µM;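 active = primary screen hit, no activity in plain HEK293 cells, and in GIRK2-only cells above 5% efficacy rising with concentration; inactive = the rest, including fluorescent compounds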;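 also: efficacy is normalized control-subtracted fluorescence 15 s after thallium addition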
* = called active by the depositor; i = inactive; x = no result given; + = active, no number; ! = a repeat was not active.

SMILES | GluA2 TARP mod | GIRK2 act
COc1cc(/C=C2\SC(=S)N(c3ccc(O)c(C(=O)O)c3)C2=O)ccc1O | i | x
N=c1c(C(=O)NC2CCCC2)cc2c(=O)n3ccccc3nc2n1C1CCCC1 | + | i
O=C(CCS(=O)(=O)c1ccc(Cl)cc1)Nc1nnc(-c2ccccn2)o1 | + | i
CCOc1cccc2sc(NC(=O)c3cc(C)nn3CC)nc12 | + | x
Cc1ccc(N2C=C(C#N)S(=O)(=O)c3ccc(Cl)cc32)c(C)c1 | i | i
COc1cc(NS(=O)(=O)c2ccc3c(c2)CCCC3)ccc1N1CCCCC1=O | + | i
O=C(c1ccc(Cl)cc1)N1CCC2(CC1)NC(=O)N(Cc1ccc(F)cc1)C2=O | i | i
Cc1ccc(CNC(=O)C2CCC(Cn3c(=S)[nH]c4ccccc4c3=O)CC2)cc1 (stereo not drawn) | i | i
O=C(Cc1c[nH]c2ccccc12)N1CCN(c2cc(-c3cccnc3)[nH]n2)CC1 | x | i
O=C(Nc1cccc(C(F)(F)F)c1)c1cc(-c2ccccc2)nc2ccccc12 | i | x
O=C(COc1ccc(F)cc1)NCCS(=O)(=O)N1CCN(Cc2ccccc2)CC1 | i | i
COc1ccc(-c2csc(NC(=O)C3CCCCC3)n2)cc1OC | i | i
Cc1cc(C)n(CC(=O)Nc2ccccc2F)c(=O)c1-c1nc(-c2ccc(Cl)cc2)no1 | i | i
CCSc1ccccc1C(=O)NCC1(c2ccc(OC)cc2)CCCC1 | + | i
Cc1ccc(C(CNC(=O)COc2ccc3ccccc3c2)N2CCOCC2)cc1 (stereo not drawn) | + | i
O=C(CC1CSc2nc3c(c(=O)n21)CCC3)NCc1n[nH]c(=O)c2ccccc12 (stereo not drawn) | i | i
O=S(=O)(NCC1CCN(c2ncccn2)CC1)C1CCCCC1 | i | i
O=C(c1ccc([N+](=O)[O-])cc1)N(Cc1ccncc1)c1nc2c(F)cccc2s1 | i | i
COc1ccc2nc(-c3ccc(C)c(NS(=O)(=O)c4cc(C)ccc4OC)c3)cn2n1 | x | i
COc1ccc(S(=O)(=O)N2CCN(c3ccc(-c4ccncc4)nn3)CC2)c(OC)c1 | + | i
CS(=O)(=O)N1CCC(C(=O)Nc2ccc(S(N)(=O)=O)cc2)CC1 | x | i
CN1C(=O)CCc2cc(NC(=O)c3ccc4c(c3)OCO4)ccc21 | + | x
COc1ccc(S(=O)(=O)N2CCN(c3ccc(Nc4ccncc4)nn3)CC2)cc1 | + | i
COc1cccc(CNC(=O)C(=O)NCc2ccccc2)c1 | i | x
COc1ccccc1NC(=O)NCC(O)c1ccsc1 (stereo not drawn) | i | i
SMILES | GluA2 TARP mod | GIRK2 act
CC(C)COc1ccc(C(=O)Nc2nonc2-c2ccccc2)cc1 | i | i
O=C(c1ccc(Br)o1)N(C(=O)N1CCCCC1)c1ccc(Cl)cc1 | + | x
O=C(COc1ccc(C(=O)c2ccccc2)cc1)NCCn1nc(-c2cccs2)ccc1=O | i | i
Cc1cc(-c2nnc(NC(=O)c3ccc(SC(C)C)cc3)o2)nn1C | i | i
Cc1ccc(S(=O)(=O)c2c(C)nn(C(C)(C)C)c2OC(=O)c2cccc(C(F)(F)F)c2)cc1 | i | x
COc1ccc(S(=O)(=O)CCC(=O)Nc2nc3c(OC)ccc(C)c3s2)cc1 | i | i
COc1ccc(-c2cc(CC(=O)NCc3ccco3)no2)cc1OC | i | i
Cc1nnc(NC(=O)Cc2csc(Nc3ccccc3)n2)s1 | + | i
O=C(NCCc1ccccc1)C(=O)NCC1CCN(C(=O)COc2ccccc2)CC1 | + | i
Cc1c(C)n2c3c(=O)n(CC(N)=O)c(=O)n(C)c3nc2n1-c1ccc(Br)cc1 | i | x
Cc1[nH]c(=O)nc(SCC(=O)NC2CCCC2)c1C#N | i | i
O=C(C1COCC(=O)N1Cc1ccccc1)N1CCN(c2cccc(Cl)c2)CC1 (stereo not drawn) | + | i
O=C(Nc1ccc(N2CCCC2=O)cc1)c1ccc(C(F)(F)F)cc1 | i | i
O=C(c1ccccc1)N1N=C(c2ccc(F)cc2)CC1c1ccc2nccnc2c1 (stereo not drawn) | x | i
CCOc1ccc(C(=O)Nc2cc3c4c(c2)CCC(=O)N4CCC3)cc1 | i | i
Cc1ccc2c(=O)c(-c3nc(-c4ccccc4C)no3)cn(CC(=O)NC3CCCC3)c2n1 | i | i
CCCNC(=O)CSc1cc(N2CCOCC2)ncn1 | i | i
O=C(CCCc1ccccc1)NCC#CCN1CCc2ccccc2C1 | + | i
Cc1csc(NC(=O)c2ccc(S(=O)(=O)Nc3ccc(OC(F)(F)F)cc3)o2)n1 | + | i
O=C(Nc1ccccc1C(F)(F)F)c1ccc(=O)n(Cc2ccc(C(F)(F)F)cc2)c1 | i | i
